Screen size: about 1,300 compounds; about 380 (29%) were called active. Another 37% or so got no clear call; they are omitted. Calls come from the whole dose curve; as a rule, active = well fitted inhibition curve with a large enough effect; inconclusive = small, poorly fitted or top-dose-only effect; inactive = flat fitted curve, though single readings scatter. The list shows a part of the results.
Molecular target: Thyrotropin receptor (Homo sapiens) (UniProt P16473)
Assay: qHTS for antagonists of the Thyroid Stimulation Hormone Receptor: Hit Validation in Primary Screen; note: nearly all actives have a fitted effect of over 80% in size;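 for activity change, negative = inhibition: cells stimulated with TSH at EC80 of 4 nM during compound exposure; cAMP by competitive HTRF where cellular cAMP lowers the 665 nm FRET signal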
Details: TSHR-expressing cells, cAMP antagonist mode; series mostly up to 58 µM; activity change, negative = inhibition: at the top concentration
In short: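 Competitive HTRF detected cAMP in lysates of TSHR cells, read 30 minutes after antibody and d2 addition at room temperature. Before lysis, cells had 2 hours at 37 deg C with compound plus EC80 TSH, 4nM final.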
% is set by controls: 0 for no effect and ±100 for the full control effect; potency is the fitted concentration of half-maximal effect.

Thyrotropin receptor (Homo sapiens), sequence (P16473 whole entry, looked up): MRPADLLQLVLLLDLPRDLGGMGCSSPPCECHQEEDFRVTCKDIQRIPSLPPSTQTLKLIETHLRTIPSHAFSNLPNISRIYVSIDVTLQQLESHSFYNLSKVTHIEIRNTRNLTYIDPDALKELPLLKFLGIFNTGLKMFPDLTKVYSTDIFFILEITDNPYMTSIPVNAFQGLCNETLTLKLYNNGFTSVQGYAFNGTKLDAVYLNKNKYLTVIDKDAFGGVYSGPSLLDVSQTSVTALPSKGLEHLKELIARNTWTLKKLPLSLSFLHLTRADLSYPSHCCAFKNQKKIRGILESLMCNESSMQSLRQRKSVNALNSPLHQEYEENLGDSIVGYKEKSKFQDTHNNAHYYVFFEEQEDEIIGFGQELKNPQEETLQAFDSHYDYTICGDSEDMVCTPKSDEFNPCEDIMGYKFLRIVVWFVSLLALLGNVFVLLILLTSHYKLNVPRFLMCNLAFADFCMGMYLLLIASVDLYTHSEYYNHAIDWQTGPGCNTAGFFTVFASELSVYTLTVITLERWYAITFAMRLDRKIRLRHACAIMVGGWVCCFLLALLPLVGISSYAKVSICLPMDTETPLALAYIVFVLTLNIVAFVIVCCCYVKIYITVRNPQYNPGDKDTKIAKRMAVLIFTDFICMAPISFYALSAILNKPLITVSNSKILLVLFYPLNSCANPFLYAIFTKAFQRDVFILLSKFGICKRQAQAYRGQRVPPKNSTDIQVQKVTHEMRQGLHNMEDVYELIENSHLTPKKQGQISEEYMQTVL

Activity change, negative = inhibition, inactive:
CCN1C(=NCc2ccc(OC)cc2)N[C@@H](CCc2ccccc2)[C@H](C(=O)NCc2ccc(OC)cc2)[C@H]1C -6.54%
CN(C)/C=C(/C(=O)c1ccc(Cl)cc1)S(=O)(=O)c1ccc(Cl)cc1 -4.03%
CCOc1ccc(N(CC(=O)NCc2ccc(F)cc2)C(=O)CCC(=O)Nc2nccs2)cc1 -3.75%
Cc1cc(C)cc(N=C2NC(=O)CS2)c1 -5.01%
COc1ccc(NC(=O)CSc2nc3[nH]c(=O)[nH]c(=O)c3s2)cc1OC 2.97%
Cc1ccc(S(=O)(=O)c2c(C(=O)c3ccccc3)cnc3cc4c(cc23)OCCO4)cc1 -10.4%
COc1ccc(N(CC(=O)Nc2cc(Cl)ccc2OC)S(=O)(=O)c2c(C)noc2C)cc1 -11.3%
O=C(NC(=S)Nc1ccccc1)c1cc(-c2ccccc2)nc2ccccc12 -9.65%
O=C(Nc1cccc2ccccc12)c1ccccc1 -10.5%
CC(=O)N1c2ccc(S(=O)(=O)NCCC(=O)Nc3cccc(Cl)c3)cc2CC1C (stereo not given) -2.02%
Cc1ccc(/C=N/n2c(COc3ccccc3)n[nH]c2=S)s1 -4.26%
CCc1ccc(N/C(SCc2cccc(F)c2)=C(/C#N)C(=O)NCc2ccco2)cc1 -5.33%
CCOc1ccccc1NC(=O)CSc1nc2ccccc2c(=O)n1CC1CCCO1 (stereo not given) -5.07%
Cn1nnnc1SCC1=C(C(=O)O)N2C(=O)C(NC(=O)C3CC3c3ccccc3)C2SC1 (stereo not given) -2.74%
COC(CNC(=O)c1cn(C)c2ccc(S(=O)(=O)N3CCOCC3)cc2c1=O)OC -4.75%
COc1ccccc1C(=O)NCCC(=O)Nc1ccc(OC(F)(F)F)cc1 -14.9%
CCCN1CCN(CCCNC(=O)Cn2nc(C)n3c(cc4cc(OC)ccc43)c2=O)CC1 -1.9%
CC1=N/C(=C\c2ccc([N+](=O)[O-])cc2)C(=O)N1c1ccc(Cl)cc1 -0.461%
Cc1ccc(S(=O)(=O)NCCNS(=O)(=O)c2ccc(C)cc2)cc1 -7.12%
CCN(C(=O)CSc1nnc(CNc2cccc(OC)c2)n1C1CCCCC1)C1CCS(=O)(=O)C1 (stereo not given) -3.31%
CCOC(=O)c1c(S(=O)(=O)NCC(=O)Nc2cccc(C)c2C)c(C)n(C)c1C -1.33%
CC(C)C(=O)Nc1c(-c2ccc(Cl)cc2)c(=O)c2ccccc2n1C -7.38%
CCc1ccccc1NC(=O)C1CCCN(S(=O)(=O)c2ccc3c(c2)CC(C)N3C(C)=O)C1 (stereo not given) -5.5%
CCOc1ccc(C2NC(=O)c3ccccc3O2)cc1OC (stereo not given) -2.79%
COc1ccc2nc(NC(=O)c3ccccc3[N+](=O)[O-])sc2c1 -12.5%
Cc1ccc(CN2C(=O)c3ccccc3Sc3ccc(C(=O)NCCCN4CCOCC4)cc32)cc1 -7.23%
CCOc1ccccc1NC(=O)C(NCCc1ccc(OC)cc1)c1ccccc1 (stereo not given) -6.08%
Cc1ccc(S(=O)(=O)N(CC(=O)NCc2ccccn2)c2ccc(Cl)cc2)cc1 -3.4%
COc1ccc(-n2nnnc2SCC(=O)NC2CCCC2)cc1OC 0.403%
O=C(Cn1ncc2c([nH]c3ccccc32)c1=O)NCC1CCN(Cc2ccc(F)cc2)CC1 -2.88%
Cc1cccc(NC(=O)C2CCN(S(=O)(=O)c3ccc4c(c3)NC(=O)CO4)CC2)c1 -1.24%
CCN(C(=O)c1cc2c(=O)n3ccccc3nc2n1C)C1CCCCC1 -7.38%
N#CC1=C(C2CC2)CC(c2ccccc2)C(C#N)=C1N (stereo not given) -3.77%
O=C(NCc1cccnc1)c1nc(-c2ccccc2)n(-c2ccccc2)n1 -7.43%
COC(=O)CSc1nc(NCc2ccccc2)nc(N(C)C)n1 -21.1%
NS(=O)(=O)c1ccc(CCNC(=O)c2cc3ccccc3s2)cc1 -13.8%
COc1ccc(/C=C/C(=O)N2CCN(C)CC2)cc1OC -1.93%
COc1ccc(C(C(=O)NC(C)(C)C)N(CCc2ccccc2)C(=O)CCC(=O)Nc2cc(C)on2)cc1 (stereo not given) -5.68%
CC(C)Cc1ccc(C(C)C(=O)Nc2nccs2)cc1 (stereo not given) -12.1%
CN(CC(=O)Nc1ccccc1C(F)(F)F)Cc1c(O)ccc2ccccc12 -3.28%
CCOC(=O)N1CCN(C(=O)c2ccc(NS(=O)(=O)c3ccc(C)cc3)cc2)CC1 -10.8%
COC(=O)c1cc(=O)n(-c2c(Cl)cc(C(F)(F)F)cc2Cl)[nH]1 -7.03%

Potency, active:
COc1cccc(CN(C)C(=O)CNC(=O)c2ccc(-c3ccccc3)cc2)c1OC 26.9 µM
O=c1cc(C(F)(F)F)[nH]c2c(C(F)(F)F)cccc12 2.39 µM
O=C(CN1C(=O)NC2(CCCCCC2)C1=O)N1CCC(Cc2ccccc2)CC1 21.3 µM
O=C(O)c1cccc(NC2=C(Cl)C(=O)c3ccccc3C2=O)c1 23.9 µM
CCCCNc1c(-c2cccc(-c3ccc(OC)cc3)c2)nc2ccc(C)cn12 37.9 µM
O=C(Nc1ccc(Cl)cc1)c1cc2c(cc1O)[nH]c1ccccc12 3.01 µM
CSc1nc(N)nc(SCC(=O)Nc2ccc(Cl)cc2)c1C#N 30.1 µM
COc1ccc(-c2csc(/C(C#N)=C\c3ccc(O)c([N+](=O)[O-])c3)n2)cc1OC 1.9 µM
COc1ccc(CN(C)C(=O)COC(=O)c2ccc(-c3ccccc3)cc2)c(OC)c1OC 23.9 µM
Cc1cccc(NC(=S)NCC(C)CSc2ccc(Cl)cc2)c1 (stereo not given) 30.1 µM
N#CC(C#N)=NNc1ccc(S(=O)(=O)N2CCCCC2)cc1 3.01 µM
COc1cccc(NC(=O)Nc2nc(-c3ccc(OC)c(OC)c3)cs2)c1 15.1 µM
Cc1cccc(/C=C/C(=O)c2cc(Br)ccc(=O)c2O)c1 15.1 µM
Cc1cc(Cl)c(S(=O)(=O)N2CCSCC2)cc1OCC(=O)NC1CCCCC1 23.9 µM
CC(=O)Nc1ccc(-c2csc(NC(=O)Nc3ccccc3)n2)cc1 37.9 µM
CC(Oc1ccc(Cl)cc1Cl)c1nc(-c2ccc(NC(=O)c3cccnc3)cc2)no1 (stereo not given) 21.3 µM
CCCCCC/C(C)=C1/SC(=S)NC1=O 30.1 µM
Cc1ccc(O)c(N=Cc2cc(Cc3ccccc3)cc([N+](=O)[O-])c2O)c1 16.9 µM
CCOC(=O)COc1ccc(Br)cc1/C=C/c1[nH]c(=O)[nH]c(=O)c1[N+](=O)[O-] 23.9 µM
Fc1ccc2[nH]c3c(N4CCN(c5ccccc5)CC4)ncnc3c2c1 30.1 µM
COc1ccc(NC(=O)CCC2CCCCC2)cc1S(=O)(=O)N1CCCCC1 37.9 µM
COc1cc(NS(=O)(=O)c2ccc(C)cc2C)cc(OC)c1OC 37.9 µM
N#Cc1c(C(F)(F)F)cc(-c2ccc(Cl)cc2)[nH]c1=O 10.7 µM
